F508del corr = correctors of CFTR F508del function in bronchial epithelial cells | AID 720511 | CFBE cells, YFP halide quenching; stimulated with forskolin plus potentiator P3; % fluorescence drop versus neutral controls | activity (quench increase), % at 7.58 µM | hit rate 0.36% among 350,000;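 active means mean added fluorescence quench of at least 8% versus neutral control, with both replicates also reaching 8%; inconclusive means only one of the mean or replicate conditions met; inactive means mean below 8% and not both replicates reaching 8%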;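 further: cells transiently co-express mutant CFTR-F508del with the halide-sensitive YFP; corrector assay measuring rescue of mutant channel to the surface after 24 h compound exposure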
FXN GAA850 act = activators of GAA850 frataxin (FXN) promoter; activation, % at 6 µM; HEK293 lucGAA850 FXN promoter luciferase reporter, 24 h; percent of 10 µM SAHA response; hit rate 0.56% among 360,000;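 active means activation above the average of all compounds screened plus 3 SD, cutoff fixed separately per campaign, cut at about 7.5% in these data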;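 further: 0% = DMSO wells and 100% = 10 µM SAHA wells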
Env fusion inh = HIV envelope-mediated fusion inhibition; inhibition, % at 12.3 µM; hit rate 1.1% among 360,000; HeLa-JRFL Env/CEM21 cell fusion, luciferase;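 active means mean replicate inhibition score of at least 50 and every replicate individually at or above 50; inconclusive means only one of the two criteria met; inactive means mean below 50 and not all replicates reaching 50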;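 further: 0% = plate neutral controls and 100% = maraviroc near 300 nM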
EWS-Fli block = inhibitors of EWS/Fli oncoprotein transcriptional activity; hit rate 0.67% among 350,000; A673 NR0B1-luciferase reporter, viability-normalised; inhibition, % at 12.6 µM; AID 651661;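 active means mean inhibition of at least 50% after viability correction, with every replicate also passing that limit; inconclusive means mean reaches 50% but only one of two replicates passes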;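 further: firefly luciferase signal divided by Alamar Blue viability fluorescence both relative to DMSO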
PAX8 inh HTS = lowers PAX8-driven luciferase in RMG-I cells; hit rate 1.2% among 360,000; inhibition, % at 12.6 µM; RMG-I TPO-luciferase reporter, SteadyGlo, 24 h;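 active means mean replicate inhibition at least 60% with every replicate also reaching 60%; inconclusive means only one of the two criteria is met; inactive means mean below 60% and not all replicates reaching 60%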;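 further: luciferase light reporting Pax8 driven TPO promoter activity; plate controls were median of neutral control wells for no effect and mitoxantrone controls for full effect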
* hit, by the source's call; ? = inconclusive; . = no result shown; [ ] = another dose, or the depositor's remark. The list is not random: actives were taken first. Their share in the collection is about 2.5%.

SMILES	F508del corr	FXN GAA850 act	Env fusion inh	EWS-Fli block	PAX8 inh HTS
CC(C)c1ccc(-n2c(-c3ccccc3)c[n+]3c2CCc2ccccc2-3)cc1	-3	-12	49	59*	90*
Cc1ccc(S(=O)(=O)NCc2ccccc2)cc1C(=O)N1CC(C)CC(C)C1 (stereo not drawn)	8.3*	2	25	4	7
CN1C(=O)c2cc(NC(=O)NC3CCCC3)ccc2OC[C@@H]2O[C@H](CC(=O)NC3CCC3)CC[C@@H]21	2	.	71*[16.7 µM]	1	-15
Cc1ccc(S(=O)(=O)N(C)C[C@H]2Oc3cc(C#CC4CCCC4)ccc3S(=O)(=O)N([C@H](C)CO)C[C@H]2C)cc1	-3	0	7	14	18
Cc1ccccc1-c1cnc2c(c1)C(=O)N([C@@H](C)CO)C[C@H](C)[C@H](CN(C)C(=O)c1ccc(F)cc1)O2	-3	.	-3[16.7 µM]	6	.
CCCC(=O)NC(c1ccccc1Cl)c1ccc2cccnc2c1O (stereo not drawn)	6	-10	-66	23	86*
CC(C)C[C@@H](C(=O)O)N(Cc1cccc(CN([C@@H](CC(C)C)C(=O)O)S(C)(=O)=O)c1)S(C)(=O)=O	-4	-2	61*	-12	-9
CCC(=O)N1C[C@H]2[C@@H](c3ccccc31)[C@H](CO)N2C(=O)Nc1ccccc1F	-2	.	.	-37	-1
COc1cccc(S(=O)(=O)N2C[C@H](O)COC[C@H]3O[C@H](CC(=O)NCCCN4CCOCC4)CC[C@@H]32)c1	-2	.	-2[16.7 µM]	-12	5
C[C@H](CO)N1C[C@H](C)[C@@H](CN(C)C(=O)CCCN(C)C)OCCCC[C@H](C)Oc2ccc(NC(=O)CCC(F)(F)F)cc2C1=O	1	.	6[16.7 µM]	-13	-14
OC[C@@H]1[C@@H](c2ccc(-c3ccc(F)cc3)cc2)[C@H]2CN(Cc3cccnc3)CCCCN12	-1	.	.	-16	-6
Cc1ccc(S(=O)(=O)Nc2ccc3c(c2)C(=O)N([C@H](C)CO)C[C@H](C)[C@H](CN(C)Cc2ccc(Cl)c(Cl)c2)OCCCC[C@@H](C)O3)cc1	2	.	-10[16.7 µM]	-19	45
CCOC(=O)CCC(=O)O[C@H]1[C@H](O[C@@H]2[C@@H](C)[C@H](O[C@H]3C[C@@](C)(OC)[C@@H](O)[C@H](C)O3)[C@@H](C)C(=O)O[C@H](CC)[C@@](C)(O)[C@H](O)[C@@H](C)C(=O)[C@H](C)C[C@@]2(C)O)O[C@H](C)C[C@@H]1N(C)C	0	-2	-9	-10	13
COc1ccc(-n2c(-c3ccc(Br)cc3)c[n+]3c2CCc2ccccc2-3)cc1	2	-3	9	11	79*
Cc1ccc(NC(=O)Cn2c(=O)cnc3ccccc32)cc1S(=O)(=O)N1CCCCC1	2	-1	8	7	12
COc1ccc(CC(=O)Nc2ccccc2N2CCCC2)cc1	-1	0	5	-4	3
C[C@@H]1CN([C@@H](C)CO)C(=O)c2cc(NC(=O)CCCN(C)C)ccc2O[C@H]1CN(C)C(=O)Nc1cccc2ccccc12	1	.	.	-4	-11
CCCN(C)C[C@@H]1Oc2cc(C#Cc3ccncc3)ccc2S(=O)(=O)N([C@H](C)CO)C[C@@H]1C	-8	.	-12[16.7 µM]	66*	.
COc1cc(OC)c2c(-c3cccc(-c4ccc(N(C)C)cc4)c3)cc(=O)oc2c1	6	-4	-164	?	77*
C[C@@H]1CCCCO[C@H](CN(C)C(=O)Nc2cccc3ccccc23)[C@H](C)CN([C@@H](C)CO)C(=O)c2cc(NS(=O)(=O)c3ccc(Cl)cc3)ccc2O1	-1	.	-11[16.7 µM]	13	76*
C=CC(=O)N=c1sc2ccccc2n1-c1ccccc1	5	-3	-66	4	92*
Cc1cccc(S(=O)(=O)N2CCCCN3[C@H](C2)[C@H](c2ccc(C#C[C@H](C)O)cc2)[C@@H]3CO)c1	2	.	.	11	46
O=C(C[C@H]1C[C@@H]2c3cc(NC(=O)C4CCOCC4)ccc3O[C@@H]2[C@H](CO)O1)NCc1ccccc1F	-2	.	50[16.7 µM]	0	-3
Brc1ccccc1-c1nnc(COc2cccc3cccnc23)o1	.	-1	.	.	.
COc1ccc(NC(=O)c2ccc([N+](=O)[O-])o2)cc1	-11	7	-6	-27	76*

High-throughput results (PubChem)
